Among all 48,000 compounds or so, about 13,000 (27%) showed an effect of 50% or more. The list shows a part of the results.

The assay deals with Wolbachia pipientis. As to the kind of experiment: Anti-Wolbachia Cell-Based Screen. Conditions: 5 µM. The class given is functional. Also on record: scale not given: in the data most compounds retested in dose-response had high values.
In the case of `Cc1cc(F)ccc1OC1(C(=O)O)CCN(Cc2ccncc2)CC1`, the “Percent Effect” value is given as 7.519%.
To `CCC(Nc1nc(C(C)C)nc2c1cnn2C)c1ccncc1` (stereo not drawn) belongs -4.681%; to `CC(C)CSc1ccc(-n2cccn2)nn1`, -15.59%; to `CCOc1cc(CNC(C)c2sccc2C)ccn1` (stereo not drawn), 3.225%.
To `Cl.Cl.c1ccc(-c2cnc3n2CCNC32CCNCC2)cc1` belongs -2.159%.
Take `O=S(=O)(CCN1CCCCC1Cn1cncn1)c1ccccc1` (stereo not drawn): the “Percent Effect” value was 104.1%.
To `CCC(NC(=O)NCc1cc(Cl)ccc1OC)c1noc(C)n1` (stereo not drawn) belongs -1.249%; to `CCOc1ccccc1CCNC(=O)NCC(O)c1cccs1` (stereo not drawn), -11.69%; to `COc1ccccc1OC1CN(C(=O)C(c2ccccc2F)N(C)C)C1` (stereo not drawn), 10.69%.
As for `CC(=O)N1CCO[C@@H]2CN(S(=O)(=O)c3ccc(F)cc3)CC[C@@H]2C1`, the figure is 115.5%; as for `Cc1ccc(CN2C[C@@H]3CN(CC4CCOCC4)CCO[C@@H]3C2)s1.O=C(O)C(F)(F)F.O=C(O)C(F)(F)F`, -6.305%; as for `CCc1nc(C)sc1CN1CC[C@@](O)(C2CCOCC2)[C@H](C)C1`, 107.2%.
Regarding `CC(O)C(=O)N1CCC(c2[nH]ncc2-c2ccccc2)CC1` (stereo not drawn), the “Percent Effect” value is 105.3%.
As for `O=C(c1ccco1)N(CC(F)(F)F)C1CCCOC1` (stereo not drawn), the figure is -12.11%.
As for `COc1cc(OC)cc(-c2cc(CN)nc3ccnn23)c1.Cl`, the figure is 104.2%.
Turning to `C[C@@H]1CN(C(=O)c2ccc(Br)cc2F)CC(C(N)=O)O1` (stereo partly drawn), the “Percent Effect” value is on record as -4.259%.
To `Cn1ccnc1CN1CCCN(C(=O)c2cccc(CC#N)c2)CC1` belongs 107.2%; to `Cc1cnn(CC2CCCN2C(=O)c2nccnc2N)c1` (stereo not drawn), 124%; to `O=C(CCC1CCN(C(=O)c2cnco2)CC1)NCc1cccc(Cl)c1`, 11.71%.
As for `c1cnc(N2CCCC(c3csc(Nc4cnccn4)n3)C2)nc1` (stereo not drawn), the figure is 106%; as for `Cc1ccc(-c2ncc(CN3CCN(S(N)(=O)=O)CC3)s2)o1`, 2.671%.
As for `Cc1ccc(C2(O)CCN(Cc3nnc(-c4cccnc4)o3)CC2)nc1`, the “Percent Effect” value is -8.871%.
To `CN(C)C(C(=O)N1CC(c2ccccn2)C1)c1ccc2c(c1)OCO2` (stereo not drawn) belongs -10.36%; to `Cn1cccc1C(=O)N1CCc2ccc(=O)n(C)c2CC1`, 85.33%.
On to `CC(C)N(C)C(=O)c1coc(CN2CCN(c3ccccc3F)CC2)n1`, for which the “Percent Effect” value is recorded as -13.9%.
As for `CCN1CC2(CCC1=O)CCN(Cc1cc(F)ccc1Cl)CC2`, the figure is -6.305%.
In the case of `COc1ccc(CC(=O)NC2(C)CCS(=O)(=O)C2)cc1F` (stereo not drawn), the “Percent Effect” value was 7.488%.
As for `COCCN(Cc1ccc(C)o1)C(=O)Nc1ncc(C)s1`, the figure is 4.146%; as for `COCCN1CCCC2(CCN(c3cc(C)c(C#N)c(C)n3)C2)C1=O` (stereo not drawn), 99.04%.
To `COc1ccc(C(CO)NC(=O)Nc2cccc(C#N)c2)cc1` (stereo not drawn) belongs -8.791%.
As for `COC(CNC(=O)N1CCC(n2cncn2)CC1)c1ccccc1` (stereo not drawn), the figure is 1.274%.
In the case of `Cc1cnn(CC2CCCN2C(=O)Cc2cn3ccsc3n2)c1` (stereo not drawn), the “Percent Effect” value was determined as 12.98%.
As for `CN(Cc1ccccc1)CC1CC2(CO1)CN(c1nncs1)C2` (stereo not drawn), the “Percent Effect” value was 4.017%.
To `CC(c1ccon1)N(C)C(=O)C1CCN(CC(N)=O)CC1` (stereo not drawn) belongs -6.665%; to `COc1cc(NC(=O)NCCO)ccc1N1CCOC1=O`, -1.059%.
As for `COCCN(Cc1ccccc1Cl)C(=O)c1c(C)cc(C)[nH]c1=O`, the figure is 2.486%.
As for `CNc1cc(C)nc(N2C[C@@H](C(=O)O)[C@H](C3CC3)C2)n1`, the figure is 7.259%.
Take `CS(=O)(=O)NC(=O)c1nnn(-c2ccccc2)c1C1CC1`: the “Percent Effect” value worked out at 97.89%.
For the compound `CCOc1cncc(NCCc2nnc3ccccn23)n1`, the “Percent Effect” value is -20.41%.
To `CCCC(C)CS(=O)(=O)NCc1cccnc1OC` (stereo not drawn) belongs 6.664%.
On to `Cc1cc(N2CCC(C(=O)O)(n3ccc(C(C)C)n3)CC2)nc(N)n1`, for which the “Percent Effect” value came to -20.6%.
With `Cc1cnc(CNC(=O)N(Cc2ccccc2)CC(C)(C)O)s1`, the “Percent Effect” value is recorded as -9.272%.
To `O=C(NC[C@H]1CCCN1)c1cc(COc2cccc(C(F)(F)F)c2)[nH]n1` belongs -12.79%.
To `CC(NCc1c(C(C)C)nn(C)c1N(C)C)C(=O)NC1CCCC1.Cl` (stereo not drawn) belongs -15.88%; to `CN(CC(=O)N1CCC(Oc2ccc(C(F)(F)F)cn2)CC1)S(C)(=O)=O`, 103.2%; to `COc1ccc(OC)c(-n2cnnc2CCN)c1`, 12.28%.
As for `CCOC(=O)c1sc(NC(=O)CN(C)S(C)(=O)=O)c(C#N)c1C`, the figure is 0.9217%; as for `COc1ccc(-c2nnc(C(C)N3CCOCC3)o2)cc1` (stereo not drawn), 0.5331%; as for `COCCN(C)C[C@@H]1CN(C(=O)C(C)(C)c2ccccc2)C[C@@H]1CO`, 115.8%.
Regarding `CCN(Cc1noc(C(C)C)n1)Cc1ccc(C#N)cc1F`, the “Percent Effect” value is 13.78%.
To `CC1CCN(C(CNC(=O)Cn2cccn2)c2cccs2)CC1` (stereo not drawn) belongs -3.451%; to `CNC(=O)c1csc(-c2ccoc2)n1`, 6.478%; to `CCN(Cc1ccc(-c2ccccn2)cc1)C1CCS(=O)(=O)C1` (stereo not drawn), -8.377%.
To `CN(C)c1cccc(C(=O)N2CCc3ccc(=O)[nH]c3CC2)c1` belongs -3.419%; to `CCCC(C)(C)NC(=O)c1cnc(CC)s1`, -7.388%; to `Cc1cc(C2CCCN(CCNS(=O)(=O)c3ccccc3)C2)n[nH]1` (stereo not drawn), 94.49%.
As for `CNC(=O)[C@H]1C[C@@H]2CN(C(=O)c3ccc(C)o3)C[C@@H]2N1S(C)(=O)=O`, the figure is 94.93%; as for `O=C(O)C(F)(F)F.O=C(O)C(F)(F)F.O=C(O)c1cc2c(nc1-c1ccsc1)CCN(C1CCOC1)CC2` (stereo not drawn), -18.13%.
For the compound `Cc1cc(C(=O)NC2CCN(C(=O)Nc3cccnc3)CC2)c(C)o1`, the “Percent Effect” value is listed as 20.93%.
Consider `CC1CN(c2ncccc2C(=O)N[C@@H]2CCCc3ccccc32)CCN1` (stereo partly drawn), for which the “Percent Effect” value was determined as 127.7%.
On to `O=C(c1cc2c(s1)CCCCC2)N1CCC(c2ncc[nH]2)CC1`, for which the “Percent Effect” value is 88.07%.
Consider `Cc1cnc(C(=O)N2CCc3ncnc(-c4cnn(C)c4)c3CC2)cn1`, for which the “Percent Effect” value amounted to 103.6%.
To `COc1ccc(C2CC(=O)Nc3c2cnn3C)cc1` (stereo not drawn) belongs 32.7%.
To `CN(CC(=O)N1CCCC1c1noc(C2CC2)n1)Cc1ccccc1` (stereo not drawn) belongs 125%; to `O=C(O)C(F)(F)F.O=C(c1ccc(F)cc1)N1CCC2(CCN(Cc3ccccn3)C2=O)C1` (stereo not drawn), 89.07%.
As for `Cl.O=C(Nc1cccc(F)c1)C1=NOC2(CCNCC2)C1`, the figure is 1.069%; as for `Cc1ccc(CN2CCOCS2(=O)=O)cc1F`, 130.8%.
For `CCCOC(=O)N1CCCC(c2nnc(CN3CCOCC3)n2C)C1` (stereo not drawn), the “Percent Effect” value is on record as -3.793%.
To `O=C(CCCNC(=O)C1CC1)Nc1cnn(-c2ccccc2Cl)c1` belongs 2.837%; to `CC1=C(c2ccc(F)cc2)S(=O)(=O)N=C1N1CCc2ccccc21`, 117.2%.
To `Cc1cccc(C(=O)N2C[C@H]3CC[C@@H]2CN(S(=O)(=O)N(C)C)C3)n1` belongs -20.97%; to `O=C(Nc1cnn(CCN2CCOCC2)c1)c1ccccc1O`, -9.189%.
To `COc1c(Br)cccc1CCNC(=O)c1csnn1` belongs -2.024%; to `Cc1ccc(CCNC(=O)N2CCCC(Cc3nccn3C)C2)cn1` (stereo not drawn), -1.285%; to `CC(C)NC(=O)N1CCC(c2nnc3n2CCNC3)CC1`, 121.8%.
Take `CC(NC(=O)c1cccnc1N(C)C)c1ccccc1Cl` (stereo not drawn): the “Percent Effect” value was 5.567%.
To `CC(C)c1ccc(-c2nonc2N)cc1` belongs 135.4%; to `Cc1ccc2c(n1)N(CCN(C)C)CCN(C(=O)c1ccsc1)C2`, -6.316%; to `Cc1cnc(C)c(N2CCN(Cc3ccc(-c4cc[nH]n4)o3)CC2)n1`, 2.715%.
As for `O=C(O)C(F)(F)F.O=C([C@H]1COC[C@H]2CN(C3CCOCC3)C[C@H]21)N1CCC(F)CC1`, the “Percent Effect” value was -1.372%.
`COC(=O)c1cccc(CNC(=O)CC(F)(F)F)c1`: the “Percent Effect” value was -8.665%.
Consider `Cc1ccc2c(c1)N(C(=O)c1cc[nH]c(=O)c1)CC(C)O2` (stereo not drawn), for which the “Percent Effect” value was found to be 102.6%.
As for `CNC(=O)C1Cn2ccnc2C2(CCN(c3ccc(C)nn3)CC2)O1` (stereo not drawn), the figure is 1.376%; as for `CCC1CCCCN1C(=O)Cn1cnc(C#N)n1` (stereo not drawn), -4.598%; as for `CC(C)c1noc(CN2CCN(C(=O)c3cccc(F)c3)CC2)n1`, 101.9%.
As for `CCN(CC)Cc1cc(=O)n2c(n1)CN(C(=O)c1ccc[nH]1)CCC2`, the figure is 89.92%; as for `COC[C@@]12CCC[C@@H]1CN(C(=O)Cc1ccco1)C2`, -55.3%.
To `COc1cccc(CCC2CCCN(C(=O)c3ccc(=O)n(C)n3)C2)c1` (stereo not drawn) belongs -50.16%.
Regarding `CCc1noc(CNc2cc(F)ccc2OCC2CCCO2)n1` (stereo not drawn), the “Percent Effect” value was determined as -4.375%.
On to `O=C1c2cc(Br)cc(Br)c2OCC1(CN1CCCC1)CN1CCCC1`, for which the “Percent Effect” value was 108.8%.
To `Cc1cnn(CC2CCCCN2C(=O)c2sccc2C#N)c1` (stereo not drawn) belongs -11.17%; to `CC(=O)N1CCC(Oc2ccc(C#N)cn2)CC1`, -7.335%; to `Cc1oc(C(C)C)cc1C(=O)N1C[C@H]2CC[C@@H]1CN(S(=O)(=O)N(C)C)C2`, 1.683%.
To `CCN(CCc1nccs1)C(=O)c1ccco1` belongs -4.795%; to `CC(=O)N1CCCC1c1nnn2cc(-c3ccncc3)ccc12.O=C(O)C(F)(F)F` (stereo not drawn), 7.793%.
Turning to `COCC1c2c(cnn2C)CCN1Cc1ccoc1` (stereo not drawn), the “Percent Effect” value stood at -6.273%.
As to `Cc1nnc2n1CCN(CC(=O)NC(C)c1cc3ccccc3o1)C2` (stereo not drawn), the “Percent Effect” value is given as -0.5236%.
For the compound `Cc1nc(CN2CC[C@@H]3O[C@@H](C(=O)N4CCOCC4)C[C@@H]32)cs1.O=C(O)C(F)(F)F`, the “Percent Effect” value is on record as 95.13%.
To `Cc1csc(C2CCCCN2C(=O)CCn2cncn2)n1` (stereo not drawn) belongs 8.818%.
As for `Cc1csc(CN(C)CCOc2ccccc2)n1`, the figure is -0.03273%.
As to `Cc1occc1C(=O)NCC(=O)N(C)CCCOc1ccc(F)cc1`, the “Percent Effect” value is reported as -0.7534%.
As for `CC(C)c1nccn1C1CCCN(C(=O)c2ccsc2)C1` (stereo not drawn), the figure is -9.917%.
As to `Cn1cnc2c1C(COCc1ccccc1)N(Cc1ccncc1)CC2.O=C(O)C(F)(F)F.O=C(O)C(F)(F)F.O=C(O)C(F)(F)F` (stereo not drawn), the “Percent Effect” value is recorded as -5.71%.

The values above are taken from ChEMBL document CHEMBL3988442, “University of Dundee, Small-Polar-MMV Screening Library” (2021).
